Compounds with a hit are over-represented: about 3.9% of the library has one in this group of screens.
HIF-2a inh: HIF-2a reporter inhibitors, primary screen, luminescence, 786-0 RCC cells. 360,000 compounds, 0.72% hits. 786-0 RCC cells HIF-2a reporter, luciferase luminescence, overnight. inhibition, % at 18.8 µM;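 active = inhibition of the luminescence signal of 40% or more relative to plate controls, in a single-dose primary screen at 18.75 µM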
HSP90 inh: HSP90 inhibitors, primary screen, cell lysate, luminescence | Heat shock protein HSP 90 (rabbit reticulocyte lysate; luciferase refolding) | 290,000 compounds, 0.91% hits | Rabbit reticulocyte lysate, luciferase refolding luminescence, 3 h | inhibition, % at 5.6 µM | AID 1789, 2009;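 active = inhibition above the screen-wide mean plus 3 SD, computed separately per campaign, cut at about 16% in these data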;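 note: inhibitors lower the luminescence because luciferase stays unfolded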
C8 TRAIL sens: viability loss with TRAIL in NB7+C8 cells, primary screen, TRAIL sensitizer project, cell-based, ATPlite luminescence; inhibition (viability loss, TRAIL sensitization), % at 10 µM; 360,000 compounds, 1% hits;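 active = compounds causing at least 50% loss of cell viability in the single-dose screen, relative to plate controls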
aSyn UTR inh: MLPCN primary screen, SNCA 5' untranslated region | alpha-synuclein 5'UTR reporter, inhibitor activity | inhibition, % (tested at 7.5 µM) | 300,000 compounds, 0.82% hits | AID 1813, 2009; in the data active = inhibition above about 60%;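 note: H4 neuroglioblastoma cells stably carrying SNCA 5'UTR luciferase fusion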
TROY signal inh: inhibitors of TROY-driven NF-kB signaling, primary screen, Q293 LMP1-TROYcd cells, NF-kB luciferase, uHTS | Q293 LMP1-TROYcd NF-kB luciferase reporter, 4 h | inhibition, % at 10 µM | 360,000 compounds, 0.98% hits;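 active = compounds whose plate-normalised and pattern-corrected inhibition of the luciferase reporter signal at the single screening dose is 50% or more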
TWEAK Fn14 block: inhibitors of TWEAK-Fn14 signaling, primary screen, luciferase reporter cells, uHTS. TWEAK-stimulated Fn14 reporter cells, luciferase luminescence, 8 h. inhibition, % at 10 µM. 360,000 compounds, 2% hits; in the data active = inhibition above about 50%
Hits are given with their value; i = inactive; nt = no result given.

SMILES	HIF-2a inh	HSP90 inh	C8 TRAIL sens	aSyn UTR inh	TROY signal inh	TWEAK Fn14 block
CC(C)Oc1ccc(CN2CCC2(C)C(=O)NCc2cccc3ccccc23)cc1 (stereo not drawn)	i	nt	i	nt	i	i
COc1cccc(C(C(=O)NC2CCCC2)N2CCN(c3cc(C)nc4ccccc34)CC2)c1OC (stereo not drawn)	i	nt	i	nt	nt	nt
CCN1CCN(c2ccc(S(=O)(=O)N3CCCCC3)cc2NC(=O)c2ccc(F)cc2)CC1	i	i	i	i	i	i
Cc1cccc(NC2(C(=O)O)CCCC2)c1	i	nt	i	nt	i	i
CN(Cc1ccccc1)C(=O)c1cnc(Cc2c[nH]c3ccccc23)c(I)c1	i	nt	i	nt	i	i
CC1=C(C(=O)N(C)C)CC(CC(=O)NCCCN(C)C)C(=O)N1CCC1=CCCCC1 (stereo not drawn)	i	nt	i	nt	i	i
CCOc1ccccc1NC(=O)c1cc(=O)[nH]c2ccc(S(=O)(=O)N3CCOCC3)cc12	i	nt	i	nt	i	i
COc1ccc(Cl)cc1NC(=S)NCCC(c1ccccc1)c1ccccc1	i	i	i	i	i	i
CCCNC(=O)c1cc(S(=O)(=O)N2CCC3(CC2)OCCO3)ccc1F	i	nt	i	nt	i	i
COc1cccc(CNC(=O)[C@@H]2CCCN2C(=O)[C@H]2CCCCN2C(=O)c2cccc(OC)c2)c1	i	nt	i	nt	i	i
Cc1c(C(=O)OCC(C)C)[nH]c2c1C(=O)CC(c1cccs1)C2 (stereo not drawn)	i	i	i	i	i	i
COc1ccc(CNC(=O)/C=C/c2ccc(S(=O)(=O)NCc3ccco3)cc2)cc1OC	i	i	i	i	i	i
COC(=O)c1cc(=O)n(Cc2cccs2)c(=Nc2ccccc2)s1	i	i	i	i	i	i
COc1ccc2c(c1)-c1c(sn(-c3ccccc3)c1=S)C(C)(C)N2	i	i	i	i	i	i
Cc1nnn(-c2nonc2N)c1C(=O)N/N=C/c1ccccc1O	i	i	i	68	i	i
O=C(Nc1nc(-c2ccc(F)c(F)c2)cs1)c1ccc(OCC2CCCO2)cc1 (stereo not drawn)	i	i	i	i	i	i
O=C(Nc1ccc(-c2cn3ccsc3n2)cc1)C1CC1	i	i	68.8	i	i	i
CN(C)CCCN(C(=O)/C=C/c1cccs1)c1nc2c(F)cccc2s1	i	i	55.0	i	i	i
COc1ccc(-c2cn3c(C)c(C(=O)N4CCc5ccccc5C4)sc3n2)cc1	i	19	i	i	i	i
O=C(NCc1cccc(Cl)c1)c1cccc2c(-c3cccnc3)coc12	i	nt	i	nt	56	90
COc1cc(-c2cnc3c(NC=O)cc(-c4ccccc4Cl)cn23)cc(OC)c1OC	i	nt	i	nt	i	58.8
CNS(=O)(=O)c1ccc(CNC[C@H]2O[C@@H](n3cnc4c(=O)[nH]c(N)nc43)[C@H](O)[C@@H]2O)cc1	i	nt	i	nt	i	i
COc1ccc(CN2C[C@H]3CON(C)[C@H]3C[C@H]2c2ccc(-c3ccccc3)cc2)cc1	i	nt	i	nt	i	i
O=C(CN1CCCc2ccccc21)N1CCc2ccccc21	i	i	i	i	i	i
COc1ccccc1CNc1ccc2c(c1)CCC2	i	i	i	i	i	66
SMILES	HIF-2a inh	HSP90 inh	C8 TRAIL sens	aSyn UTR inh	TROY signal inh	TWEAK Fn14 block
N#Cc1c(NC(=O)c2cc(C3CC3)on2)sc2c1CCC2	i	nt	i	i	i	i
O=C(CSc1nnc(NC(=O)Cc2ccccc2)s1)NCC1CCCO1 (stereo not drawn)	i	i	i	i	i	i
O=C(COC(=O)c1ccccn1)c1ccc([N+](=O)[O-])cc1	i	i	i	i	i	67.0
COC(=O)C1=CN(c2ccc(N3CCOCC3)cc2)C(N)=C(C#N)C1c1ccc(-c2ccccc2)cc1 (stereo not drawn)	i	nt	i	nt	nt	nt
CN(C)S(=O)(=O)c1cccc(-c2nn(-c3ccccc3)cc2/C=C2\SC(=S)NC2=O)c1	i	i	i	nt	67	64
O=C(NCc1ccccc1F)C1CCN(C(=O)Nc2ccc(F)cc2)CC1	i	i	i	i	i	99
Cc1ccc(C(=O)N/C(=C/c2ccc(Cl)cc2)C(=O)NCC2CCCO2)cc1 (stereo not drawn)	i	i	i	i	i	76.7
CC(C)c1cccc(-c2ccc3c(c2)S(=O)(=O)c2cccc(C(=O)NCc4ccccc4Cl)c2C3=O)c1	i	nt	68	nt	i	i
COc1cccc(S(=O)(=O)Nc2ccc3c(c2)[C@H]2C[C@H](CC(=O)N[C@@H](C)c4ccccc4)O[C@H](CO)[C@H]2O3)c1	i	nt	i	nt	i	i
COc1ccc(CCNC(=O)c2ccc3ccccc3n2)cc1OC	i	i	i	i	i	i
CC(=O)c1ccc(NC(=S)NC(C)c2ccc(Cl)cc2Cl)cc1 (stereo not drawn)	i	i	i	i	56.0	i
COc1ccc(CCCN2CCC(CN3C(=S)NC[C@@H]3Cc3ccccc3)CC2)cc1OC	i	nt	i	nt	i	i
C#Cc1ccc(NC(=O)C2(C)CCN2C(=O)c2ccccc2CCc2ccccc2)cc1 (stereo not drawn)	i	nt	89.1	nt	i	i
COc1ccc(CNc2ccc3c(c2)CCC3)cc1Br	i	i	i	i	i	57
COc1cc(C(=O)Nc2cc(C)ccn2)cc(OC)c1OC	i	i	i	i	i	i
COc1ccc(C2Oc3ccccc3C3=C2C(c2cccs2)n2ncnc2N3)cc1 (stereo not drawn)	i	i	i	i	i	i
COC(=O)c1c(NC(=O)C2CC=CCC2C(=O)O)sc2c1CCCCC2 (stereo not drawn)	i	i	i	i	i	96.4
O=C(Nc1ccc(CN2CCOCC2)cc1)c1ccc(Br)cc1	i	i	i	i	i	i
COc1cccc(NC(=O)CSc2nc3ccccc3cc2Cc2ccccc2)c1	i	i	i	i	i	i
Cn1cc([N+](=O)[O-])c(C(=O)Nc2sc3c(c2C#N)CCC3)n1	i	i	i	64	i	i
COc1ccc(Cn2c(C)nc3c(c2=O)c2nc4ccccc4nc2n3Cc2ccco2)cc1	i	nt	i	nt	i	52.3
Cc1ccccc1N(CC(=O)N1CCN(Cc2ccccc2)CC1)S(C)(=O)=O	i	nt	i	nt	i	i
N#CC1=C(SCC(=O)Nc2ccc(C(=O)O)cc2)NC(=O)CC1c1ccco1 (stereo not drawn)	i	i	i	i	i	98
CCSc1ccccc1C(=O)n1nnc2ccccc21	i	i	i	nt	i	72
Cc1ccc(C(=O)CSc2nccn2-c2ccccc2)cc1	i	i	i	i	50.7	i
O=C(O)CSc1ccn(Cc2ccccc2)c1	i	nt	i	nt	i	i
CCOC(=O)N1CCN(S(=O)(=O)c2ccc(C(=O)NNc3nc4c(C)cc(C)cc4s3)cc2)CC1	i	i	i	71	i	i
COc1ccc2nc(NC(=O)CN3CCN(C)CC3)sc2c1	i	i	i	i	54.3	i
Fc1ccc(-c2nnc(-c3ccc(Cl)cc3)o2)cc1	i	i	i	i	i	i
